NPSR antag: antagonists of human neuropeptide S receptor cAMP signaling; Q6W5P4; CHO-NPSR cells, cAMP TR-FRET, antagonist mode; Potency, µM (series often up to 38.3 µM), for the others: at the highest dose activity change, negative = inhibition, most hits filed as inhibitors; hit rate 1% among 220,000; further: on the % scale 0 is the no-effect control and ±100 the full control effect; nearly all actives have a fitted effect of over 50% in size
Target sequence (Q6W5P4 whole entry, looked up): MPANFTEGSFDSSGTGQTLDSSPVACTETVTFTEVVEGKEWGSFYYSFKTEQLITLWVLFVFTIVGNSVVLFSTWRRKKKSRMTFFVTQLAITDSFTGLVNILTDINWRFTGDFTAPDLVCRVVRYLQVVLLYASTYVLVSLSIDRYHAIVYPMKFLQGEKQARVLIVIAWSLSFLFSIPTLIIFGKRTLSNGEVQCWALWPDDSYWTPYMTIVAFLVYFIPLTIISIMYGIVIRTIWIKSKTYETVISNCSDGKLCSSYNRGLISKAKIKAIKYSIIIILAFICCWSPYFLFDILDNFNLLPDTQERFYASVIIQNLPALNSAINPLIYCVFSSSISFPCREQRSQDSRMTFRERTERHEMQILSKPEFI
GCN5L2 inh: GCN5L2 (KAT2A) acetyltransferase inhibition; Q92830; GCN5L2 HAT assay, ThioGlo1 CoA-SH fluorescence; Potency, µM (highest dose often 58.9 µM), for inactives: top-dose activity change, negative = inhibition, hits mostly inhibitors; AID 504327; hit rate 0.21% among 390,000; further: on the % scale 0 is the no-effect control and ±100 the full control effect
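qHTS, 1536-well. 20nM enzyme, pH 7.5 HEPES/EDTA/Tween-20 buffer; 15 min compound preinc., RT. Start: 75uM H3(1-25), 70uM AcCoA, 50uM ThioGlo1. Read Ex340/Em540 at t=0 (autofluorescence flag) and t=20 min.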
IMPase Li inh: IMPase inhibition in cells with lithium potentiation | CHO-M1 cells, IP1 TR-FRET (IP-One), carbachol + lithium | Potency, µM (doses to about 59.4 µM), without a hit: top-dose activity, negative = IMPase inhibition, actives largely listed as inhibitors | hit rate 0.35% among 210,000;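 further: IP1 builds up when IMPase is blocked and the TR-FRET signal falls; plate controls were basal vehicle for no effect and high inhibitor control for full effect; nearly all actives have a fitted effect of over 50% in size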
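CHO cells stably expressing M1 receptor (2000/well) were cultured 16–30 h, then exposed to compounds with a small lithium addition for 30 min at 37C. IP1 was measured by TR-FRET competition; AC50 from Hill fits.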
JMJD2E inh: inhibitors of human JMJD2E histone demethylase. B2RXH2. JMJD2E catalytic domain, FDH-coupled NADH fluorescence (FDH is formaldehyde dehydrogenase). Potency, µM (series often up to 57.1 µM), for the others: at the top dose activity change, negative = inhibition, usual class: inhibitors. hit rate 1.6% among 230,000. AID 2147; active means well fitted inhibition curve with a large enough effect, not every such curve was filed as active; inconclusive means small, poorly fitted or top-dose-only effect, or another doubt; inactive means no such curve, though single readings can be large or run the other way;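 further: 0% = wells with enzyme and -100% = buffer wells without enzyme; nearly all actives have a fitted effect of over 50% in size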
Target sequence (B2RXH2 1-337 limits assumed): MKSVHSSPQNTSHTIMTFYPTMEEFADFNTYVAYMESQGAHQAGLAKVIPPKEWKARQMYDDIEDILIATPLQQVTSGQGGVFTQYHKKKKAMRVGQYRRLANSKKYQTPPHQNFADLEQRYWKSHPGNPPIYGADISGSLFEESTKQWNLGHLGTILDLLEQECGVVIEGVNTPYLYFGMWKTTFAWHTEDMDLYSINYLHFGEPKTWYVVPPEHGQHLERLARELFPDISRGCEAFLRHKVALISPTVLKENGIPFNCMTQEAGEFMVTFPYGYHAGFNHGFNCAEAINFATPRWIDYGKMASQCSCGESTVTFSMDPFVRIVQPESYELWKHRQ
Epigenetic derep: regulators of epigenetic silencing causing reporter derepression in mouse cells; AID 1865; Potency, µM (highest dose often 53.9 µM), for inactives: at the highest dose GFP activation, actives largely listed as activators; hit rate 0.2% among 280,000; murine LDR cells, GFP reporter derepression, 30 h; further: % of control where 0% means no effect; nearly all actives have a fitted effect of over 60% in size
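Readout is the number of GFP-expressing murine LDR cells, counted by cytometry following washing. Cells were treated with compound for 30 h at 37 C; the stably integrated CMV-GFP locus is normally silent.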
Sfp inh: Sfp phosphopantetheinyl transferase inhibition; Biochemical Sfp PPTase activity, qHTS; Potency, µM, for the others: largest response in the series, negative = inhibition, hits mostly inhibitors; hit rate 3.5% among 310,000; AID 1490;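 further: the enzyme is Sfp with the accession as filed and its product quenches rhodamine fluorescence; 0% = enzyme reaction without inhibitor and -100% = no enzyme wells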
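Compounds were incubated with enzyme (final 15 nM) for 15 min at room temperature before substrate addition started the reaction. Fluorescence at 525 nm excitation, 598 nm emission was recorded immediately and after 30 minutes.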
* hit, by the source's call; ? = inconclusive; . = no result shown; [ ] = remark or other dose. An excerpt weighted towards active compounds, which were near 3.6% of everything screened. Unless noted, the call rests on the fitted dose curve; in most records, active means well fitted curve in the direction sought with a large enough effect; inconclusive means small, poorly fitted or top-dose-only effect, or another doubt; inactive means no such curve, though single readings can be large; an effect the other way counts as inactive or inconclusive. Potency means the concentration at half of the fitted maximal effect.

SMILES	NPSR antag	GCN5L2 inh	IMPase Li inh	JMJD2E inh	Epigenetic derep	Sfp inh
O=C1[C@H]2[C@H]3[C@H](O)[C@H](O)C/C(=N/OC[C@@H](O)COCc4ccco4)[C@@H]3CC[C@@H]2C(=O)N1C[C@@H]1CCCO1	.	.	.	.	2%[10.1 µM]	1%
COc1ccc(C(=O)CCN2CCN(c3ccccc3F)CC2)cc1	-9%	-8%	11%	2%	-2%	50µM*
COc1ccc(CNCC(O)COc2ccc(C(C)(C)c3ccccc3)cc2)cc1 (stereo unspecified)	.	-31%	.	.	.	56µM*
CCN(c1ccccc1)S(=O)(=O)c1ccc(NN)nc1	.	-8%	.	.	.	.
Cn1c(-c2nc(-c3ccccc3)cs2)nc2ccccc21	.	-6%	12%	?	-2%	45µM*
COc1ccc(C(=O)C2CCCN(C(=O)CCc3ccccn3)C2)c(C)c1 (stereo unspecified)	-12%	-9%	4%	8%	0%	12%
CC(C)C(=O)SCCCCCCC(=O)Nc1nc(-c2ccccc2)cs1	.	-18%	.	.	.	31%
CCOC(=O)c1c(CSc2ccccc2)n(C)c2ccc(O)c(CN3CCOCC3)c12	7.9µM*	-6%	10%	-2%	0%	-37%
Cc1ccc(C)c(N2CCN(C(=O)c3cc4c(=O)oc5ccccc5c4s3)CC2)c1	.	-6%	.	.	0%	.
Cc1ccc(-c2cc(-c3ccc(Cl)cc3)c(C#N)c(N)n2)o1	-19%[46.1 µM]	?	0%[38.3 µM]	?	?	8.9µM*
Nc1ccccc1SSc1ccccc1N	?	?	.	3%	2%	3.5µM*
CCC(c1nnc(SCc2nc3ccccc3s2)n1Cc1ccccc1)N(C)C (stereo unspecified)	-18%[46.1 µM]	-2%	15%[38.3 µM]	-6%	0%	-15%
CCNC(=O)[C@@H]1CCCN1C(=O)[C@H](CCCN=C(N)N)NC(=O)[C@H](CC(C)C)NC(=O)[C@@H](Cc1c[nH]c2ccccc12)NC(=O)[C@H](Cc1ccc(O)cc1)NC(=O)[C@H](CO)NC(=O)[C@H](Cc1c[nH]c2ccccc12)NC(=O)[C@H](Cc1cnc[nH]1)NC(=O)[C@@H]1CCC(=O)N1	.	-13%	.	.	.	?
O=c1c[n+]([O-])c2ccccc2n1OCc1c(F)cccc1F	8%[46.1 µM]	4%	2%	?	13µM*	1%
COc1cccc(-c2ccc3ncnc(NCc4ccccc4)c3c2)c1	.	-27%	16%	.	.	-11%
C=C(C)C(=O)Nc1cccc(C2=NOC3(C2)C[C@@H](C(N)=O)N(C(=O)/C(C)=C/C)C3)c1 (stereo partly specified)	21%	-11%	.	-8%	1%	6%
CCN(CC)c1ccc(NC(=O)c2sc3nc4c(cc3c2N)CN(C)CC4)cc1	.	-3%	.	.	0%	.
CCOC(=O)CSc1nc2c(sc(=S)n2-c2ccc(OCC)cc2)c(=O)[nH]1	-36%	-16%	6%	0%	1%	-2%
CCCc1nc2oc3cc(OC)ccc3c(=O)c2c(=O)n1Cc1ccco1	-15%[46.1 µM]	-20%	13%[38.3 µM]	-17%	1%	32µM*
S=C(NCCCN1CCOCC1)Nc1ccc(-c2nc3ccccc3[nH]2)cc1	8%	0%	4%	?	1%	35µM*
CC(C)c1cccc2nc3c(c([Si](C)(C)C(C)(C)C)c12)Cn1c-3cccc1=O	.	.	0%	?	-2%	79µM*
CCNC(=O)Nc1cc(S(=O)(=O)Nc2ccc(OC)cc2)ccc1N1CCOCC1	.	-2%	.	.	.	.
Cc1cc(NC(=O)CSc2nc3ccccc3c(=O)n2-c2ccccc2)no1	13%[46.1 µM]	4%	7.1µM*	1%	-5%	6%
COc1cc(NC(=O)CSc2ccc(-c3sc(-c4ccccc4)nc3C)nn2)cc(OC)c1	.	-8%	.	.	-2%	.
Cn1ccc(C(=O)Nc2sc3c(c2C#N)CCC3)n1	.	-2%	.	.	.	-19%
SMILES	NPSR antag	GCN5L2 inh	IMPase Li inh	JMJD2E inh	Epigenetic derep	Sfp inh
Cc1ccc(-n2c(-c3cc(-c4ccco4)[nH]n3)n[nH]c2=S)c(Br)c1	-20%	-6%	.	-7%	1%	50µM*
C=CCn1c(N)c(C(=O)Nc2ccc(C)cc2)sc1=S	-7%[46.1 µM]	0%	30%[38.3 µM]	-1%	2%	-2%
FC(F)(F)C1=Nc2cccc3cccc(c23)N1	.	6.3µM*	.	.	.	.
CC1(C)Cc2nc3oc4c(=S)nc[nH]c4c3cc2CO1	?	2%	?	?	-2%	22µM*
Clc1ccccc1-c1nc(NC2CCNCC2)c2ccccc2n1	.	28µM*	2%	.	.	26%
c1cc(NC2CC2)nc(-c2ccoc2)n1	.	-24%	-3%	.	.	79µM*
O=C(Nc1ncc2c(n1)-c1ccccc1CC2)c1cccc(Cl)c1	-12%[46.1 µM]	3.2µM*	4%[38.3 µM]	?	0%	-10%
COc1ccc(-c2nc(S(=O)(=O)c3ccc(C)cc3)c(NCc3ccccc3)o2)cc1	.	-4%	.	.	-1%	.
Cc1cccc(CN2C(=O)N/C(=C/c3ccc(C)s3)C2=O)c1	-11%[46.1 µM]	-6%	43%[38.3 µM]	-9%	?	-24%
Cc1cc(NC(=O)Cn2c(=O)n(Cc3ccccc3)c(=O)c3ccccc32)no1	-11%[46.1 µM]	-5%	-10%[38.3 µM]	3%	1%	25µM*
Cc1nc2ncnn2c(N2CCN(C(c3ccccc3)c3ccccc3)CC2)c1C	?	.	0%[38.3 µM]	3%	-2%	79µM*
C=CCc1c(C)nc2c(C)cccc2c1SC(=N)N	14%	-2%	.	-9%	-1%	56µM*
COc1cccc(NC2c3ccccc3C(=O)N2Cc2ccco2)c1 (stereo unspecified)	-11%[46.1 µM]	0%	4%[38.3 µM]	1%	-3%	?
COc1ccccc1/C=C/c1nc(C#N)c(N2CCN(C)CC2)o1	.	-6%	.	.	?	.
COCCNC(=S)N/N=C(\C)c1ccc2cc(OC)ccc2c1	-23%	-8%	6%	1%	7.9µM*	2%
O=C(NC1CCCCC1)C(=S)N1CCOCC1	7%	-9%	2%	-1%	-1%[10.1 µM]	50µM*
Cc1cccc(N2CCN(C(=O)C3CCN(S(=O)(=O)c4ccc5c(c4)oc(=O)n5C)CC3)CC2)c1C	.	-7%	.	.	0%	.
CN(C(=O)c1cnc(N2CCN(c3ncccn3)CC2)c2ccccc12)c1ccc(Cl)cc1	-5%[46.1 µM]	1%	13%[38.3 µM]	0%	-1%	56µM*
CCOC(=O)c1cccc(NS(=O)(=O)c2c(C)nc3sc(C)cn3c2=O)c1	.	-16%	.	.	-2%	.
O=C(c1[nH]c2ccccc2c1Sc1ccc(Cl)cc1)N1CCCCC1	.	0%	.	.	-1%	.
